Assay results reported in PubChem BioAssay AID1159580 (chemical genetic matrix, 2015).
Out of some 5,500 compounds screened, about 2,000 (36%) were called active. Inconclusive results (about 18%) are left out. Rule as the data show it: active = normalized growth mostly below about 0.91 (no sharp cut-off); inconclusive = no clear call, values can overlap the other calls; inactive = mostly above about 0.92. This is one part of the list.

Experiment: chemical genetic growth profiling, strain panel (AID 1159580);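 also: tested at 20 µM; growth read once vehicle control cultures reached saturation at 30 °C; 1 = growth at the plate median or of vehicle wells; lower values mean less growth of the strain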
Conditions: growth OD

Measured: normalized growth

CC1=C(/C=C/C(C)=C/C=C/C(C)=C/C=C/C=C(C)/C=C/C=C(C)/C=C/C23OC2(C)CC(O)CC3(C)C)C(C)(C)CC(O)C1 (configuration not stated)
inactive: S. cerevisiae deletion strains, locus YBR021W, strain FUR4, stronger effect = lower value 1 | S. cerevisiae deletion strains, locus YBR229C, strain ROT2, stronger effect = lower value 1.01 | S. cerevisiae deletion strains, locus YCL029C, strain bik1, stronger effect = lower value 1.02 | S. cerevisiae deletion strains, locus YDL035C, strain GPR1, stronger effect = lower value 1.01 | S. cerevisiae deletion strains, locus YDL074C, strain BRE1, stronger effect = lower value 1.03 | S. cerevisiae deletion strains, locus YDL101C, strain DUN1, stronger effect = lower value 1.01 | S. cerevisiae deletion strains, locus YDL185W, strain tfp1, stronger effect = lower value 1 | S. cerevisiae deletion strains, locus YDL192W, strain arf1, stronger effect = lower value 1 | S. cerevisiae deletion strains, locus YDR101C, strain arx1, stronger effect = lower value 1.01 | S. cerevisiae deletion strains, locus YDR162C, strain NBP2, stronger effect = lower value 0.997 | S. cerevisiae deletion strains, locus YDR318W, strain mcm21, stronger effect = lower value 1.01 | S. cerevisiae deletion strains, locus YDR388W, stronger effect = lower value 1.01 | S. cerevisiae deletion strains, locus YDR502C, strain sam2, stronger effect = lower value 1.02 | S. cerevisiae deletion strains, locus YEL061C, strain CIN8, stronger effect = lower value 1.01 | S. cerevisiae deletion strains, locus YER110C, stronger effect = lower value 1.02 | S. cerevisiae deletion strains, locus YER155C, strain BEM2, stronger effect = lower value 1.01 | S. cerevisiae deletion strains, locus YER167W, strain BCK2, stronger effect = lower value 1.02 | S. cerevisiae deletion strains, locus YGL078C, strain dbp3, stronger effect = lower value 0.995 | S. cerevisiae deletion strains, locus YGL086W, strain mad1, stronger effect = lower value 1.05 | S. cerevisiae deletion strains, locus YGL248W, strain PDE1, stronger effect = lower value 1 | S. cerevisiae deletion strains, locus YGR135W, strain pre9, stronger effect = lower value 0.982 | S. cerevisiae deletion strains, locus YGR252W, strain gcn5, stronger effect = lower value 0.987 | S. cerevisiae deletion strains, locus YHR030C, strain SLT2, stronger effect = lower value 1.01 | S. cerevisiae deletion strains, locus YHR079C, strain IRE1 (second series), stronger effect = lower value 1 | S. cerevisiae deletion strains, locus YHR094C, strain hxt1, stronger effect = lower value 1.01 | S. cerevisiae deletion strains, locus YHR129C, strain ARP1, stronger effect = lower value 1.02 | S. cerevisiae deletion strains, locus YHR200W, strain rpn10, stronger effect = lower value 1.01 | S. cerevisiae deletion strains, locus YIL066C, strain RNR3, stronger effect = lower value 1.01 | S. cerevisiae deletion strains, locus YIL073C, strain SPO22, stronger effect = lower value 1.1 | S. cerevisiae deletion strains, locus YIL125W, strain kgd1, stronger effect = lower value 1.01 | S. cerevisiae deletion strains, locus YIR030C, strain dcg1, stronger effect = lower value 1.01 | S. cerevisiae deletion strains, locus YJL095W, strain BCK1, stronger effect = lower value 0.998 | S. cerevisiae deletion strains, locus YJL134W, strain LCB3, stronger effect = lower value 1.01 | S. cerevisiae deletion strains, locus YJL168C, strain set2, stronger effect = lower value 1.01 | S. cerevisiae deletion strains, locus YJL187C, strain SWE1 (second series), stronger effect = lower value 1 | S. cerevisiae deletion strains, locus YJR043C, strain POL32, stronger effect = lower value 0.999 | S. cerevisiae deletion strains, locus YKL009W, strain mrt4, stronger effect = lower value 1.03 | S. cerevisiae deletion strains, locus YKL068W, stronger effect = lower value 1 | S. cerevisiae deletion strains, locus YKL085W, strain MDH1 (second series), stronger effect = lower value 1.01 | S. cerevisiae deletion strains, locus YKL085W, strain MDH1, stronger effect = lower value 1.01 | S. cerevisiae deletion strains, locus YKL190W, strain CNB1, stronger effect = lower value 1.01 | S. cerevisiae deletion strains, locus YKR001C, strain vps1, stronger effect = lower value 1.04 | S. cerevisiae deletion strains, locus YLR039C, strain RIC1, stronger effect = lower value 1.01 | S. cerevisiae deletion strains, locus YLR058C, strain SHM2, stronger effect = lower value 1.01 | S. cerevisiae deletion strains, locus YLR102C, strain apc9, stronger effect = lower value 1.02 | S. cerevisiae deletion strains, locus YLR262C, strain YPT6, stronger effect = lower value 0.973 | S. cerevisiae deletion strains, locus YLR268W, strain sec22, stronger effect = lower value 1.02 | S. cerevisiae deletion strains, locus YLR330W, strain CHS5, stronger effect = lower value 1.02 | S. cerevisiae deletion strains, locus YLR342W, strain FKS1 (second series), stronger effect = lower value 1.06 | S. cerevisiae deletion strains, locus YLR371W, strain rom2, stronger effect = lower value 1.01 | S. cerevisiae deletion strains, locus YLR418C, strain cdc73, stronger effect = lower value 1 | S. cerevisiae deletion strains, locus YML016C, strain PPZ1, stronger effect = lower value 1.01 | S. cerevisiae deletion strains, locus YML032C, strain rad52, stronger effect = lower value 1 | S. cerevisiae deletion strains, locus YML124C, strain tub3, stronger effect = lower value 1 | S. cerevisiae deletion strains, locus YMR078C, strain ctf18, stronger effect = lower value 1.02 | S. cerevisiae deletion strains, locus YMR223W, strain ubp8, stronger effect = lower value 1.01 | S. cerevisiae deletion strains, locus YMR263W, strain SAP30, stronger effect = lower value 1.01 | S. cerevisiae deletion strains, locus YMR307W, strain GAS1, stronger effect = lower value 1.02 | S. cerevisiae deletion strains, locus YNL067W, strain RPL9B, stronger effect = lower value 1 | S. cerevisiae deletion strains, locus YNL153C, strain GIM3, stronger effect = lower value 0.994 | S. cerevisiae deletion strains, locus YNL233W, strain BNI4, stronger effect = lower value 1.02 | S. cerevisiae deletion strains, locus YNL250W, strain rad50, stronger effect = lower value 1.01 | S. cerevisiae deletion strains, locus YNL271C, strain bni1, stronger effect = lower value 1 | S. cerevisiae deletion strains, locus YNL298W, strain CLA4, stronger effect = lower value 0.991 | S. cerevisiae deletion strains, locus YNL307C, strain MCK1, stronger effect = lower value 1.01 | S. cerevisiae deletion strains, locus YNL322C, strain KRE1, stronger effect = lower value 1.01 | S. cerevisiae deletion strains, locus YNR052C, strain pop2, stronger effect = lower value 1 | S. cerevisiae deletion strains, locus YOL006C, strain TOP1, stronger effect = lower value 1.11 | S. cerevisiae deletion strains, locus YOL012C, strain htz1 0.925 | S. cerevisiae deletion strains, locus YOL147C, strain pex11, stronger effect = lower value 1.01 | S. cerevisiae deletion strains, locus YOR061W, strain CKA2, stronger effect = lower value 1.02 | S. cerevisiae deletion strains, locus YOR069W, strain VPS5, stronger effect = lower value 1.02 | S. cerevisiae deletion strains, locus YOR136W, strain idh2, stronger effect = lower value 1 | S. cerevisiae deletion strains, locus YOR144C, strain elg1, stronger effect = lower value 0.998 | S. cerevisiae deletion strains, locus YOR184W, strain ser1, stronger effect = lower value 1.03 | S. cerevisiae deletion strains, locus YOR316C, strain cot1, stronger effect = lower value 1.03 | S. cerevisiae deletion strains, locus YPR119W, strain clb2, stronger effect = lower value 0.994 | S. cerevisiae deletion strains, locus YPR141C, strain kar3, stronger effect = lower value 1.01 | S. cerevisiae deletion strains, locus YPR163C, strain tif3, stronger effect = lower value 1.01 | S. cerevisiae deletion strains, locus YPR167C, strain met16, stronger effect = lower value 1.01 | S. cerevisiae deletion strains, strain wtn01, stronger effect = lower value 1.02 | S. cerevisiae strains, strain wild type, stronger effect = lower value 1.01
